Measurements published in PubChem BioAssay (NCI).
About 79,000 compounds went through this panel and 15% of them were active in at least one assay; those are over-represented in the sample as a whole. The source made the active and inactive calls. Rule as the data show it: active = growth inhibition above about 70%; inactive = the rest.

Key:
[1] = NCI Yeast Anticancer Drug Screen. Data for the wt2 strain (AID 169);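 also: 0% = growth of vehicle-treated yeast cultures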; details: S. cerevisiae wt2 strain growth inhibition, stronger effect = higher value
Procedure, shortened: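 Genetically defined yeast strains from a DNA-repair/cell-cycle panel were used. Compound-exposed yeast growth was measured, and the inhibition was calculated relative to vehicle treatment.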

[2] = NCI Yeast Anticancer Drug Screen. Data for the mlh1 strain (AID 171);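 also: 0% = growth of vehicle-treated control cultures of the same strain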; details: S. cerevisiae mlh1 strain growth inhibition, stronger effect = higher value
Procedure, shortened: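 Here the genetically defined yeast mutant is grown with each compound, and the extent to which its growth falls below that of vehicle-exposed cells is reported.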

[3] = NCI Yeast Anticancer Drug Screen. Data for the sgs1 strain (AID 173);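 also: 0% = growth of vehicle-only control cultures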; details: S. cerevisiae sgs1 mutant, stronger effect = higher value
Procedure, shortened: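 Relative growth inhibition, referenced to vehicle, was determined in a yeast strain with a defined alteration affecting DNA damage repair or cell cycle control after compound exposure.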

[4] = NCI Yeast Anticancer Drug Screen. Data for the mlh1 rad18 strain (AID 175); details: S. cerevisiae mlh1 rad18 strain growth inhibition, stronger effect = higher value
Procedure, shortened: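 In this whole-cell yeast screen, a strain with altered DNA damage repair is challenged with compound, and its growth is measured against matched vehicle-treated controls.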

[5] = NCI Yeast Anticancer Drug Screen. Data for the rad18 strain (AID 177); details: S. cerevisiae rad18 mutant growth inhibition, stronger effect = higher value
Procedure, shortened: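 Screen uses a yeast strain with a defined lesion in DNA damage repair; compound effect is read as loss of growth compared to untreated vehicle cultures.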

[6] = NCI Yeast Anticancer Drug Screen. Data for the rad52 strain (AID 147);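 also: 0% = growth of vehicle-treated control cultures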; details: S. cerevisiae rad52 mutant growth inhibition, stronger effect = higher value
Procedure, shortened: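 Measured: yeast growth inhibition. System: strain with a defined DNA damage repair alteration. Reference: vehicle-treated control cultures.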

[7] = NCI Yeast Anticancer Drug Screen. Data for the wt1 strain (AID 149);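 also: 0% = growth of vehicle-treated wt1 cultures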; details: S. cerevisiae wt1 strain (SPY 50644) growth inhibition, stronger effect = higher value
Procedure, shortened: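 Readout: yeast growth inhibition, normalised to vehicle controls, in the wt1 strain exposed to test compounds.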

[8] = NCI Yeast Anticancer Drug Screen. Data for the rad50EPP+ strain (AID 151);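 also: 0% = growth of vehicle-treated control cultures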; details: S. cerevisiae rad50 mutant strain, stronger effect = higher value
Procedure, shortened: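 One strain with a rad50 alteration (rad50EPP+) was compound-treated, its growth then compared to that of vehicle controls.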

[9] = NCI Yeast Anticancer Drug Screen. Data for the mgt1 strain (AID 153); details: S. cerevisiae mgt1 mutant growth inhibition, stronger effect = higher value
Procedure, shortened: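 After exposure of the mgt1 yeast mutant to compound, growth was measured and reported as inhibition compared with vehicle controls.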

[10] = NCI Yeast Anticancer Drug Screen. Data for the rad50 strain (AID 155);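 also: 0% = growth of vehicle-only cultures of the same strain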; details: S. cerevisiae rad50 strain growth inhibition, stronger effect = higher value
Procedure, shortened: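 Compounds were tested on a yeast strain with an engineered DNA damage repair alteration; the reported value is growth inhibition normalised to vehicle treatment.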

[11] = NCI Yeast Anticancer Drug Screen. Data for the mec2-1 strain (AID 157); details: S. cerevisiae mec2-1 strain, stronger effect = higher value
Procedure, shortened: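 Test agents were screened against the mec2-1 yeast strain, with defined DNA repair or cell cycle alteration. Growth was scored as inhibition against vehicle-only controls.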

[12] = NCI Yeast Anticancer Drug Screen. Data for the rad14 strain (AID 159);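 also: 0% = growth of vehicle-treated control cultures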; details: S. cerevisiae rad14 strain growth inhibition, stronger effect = higher value
Procedure, shortened: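 Compound-treated yeast with a defined DNA-repair lesion; growth inhibition normalised to vehicle-treated cultures.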

[13] = NCI Yeast Anticancer Drug Screen. Data for the sgs1 mgt1 strain (AID 161);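 also: 0% = growth of cultures given vehicle only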; details: S. cerevisiae sgs1 mgt1 strain, stronger effect = higher value
Procedure, shortened: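 Mutant yeast exposed to compound; growth scored against vehicle-only wells.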

[14] = NCI Yeast Anticancer Drug Screen. Data for the CLN2oe strain (AID 163);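 also: 0% = growth of vehicle-only control cultures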; details: S. cerevisiae CLN2oe strain, stronger effect = higher value
Procedure, shortened: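 Here, growth inhibition in a cell-cycle-altered yeast strain after compound exposure was quantified against vehicle control growth.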

[15] = NCI Yeast Anticancer Drug Screen. Data for the cln2 rad14 strain (AID 165);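 also: 0% = growth equal to vehicle treated cultures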; details: S. cerevisiae cln2 rad14 strain, stronger effect = higher value
Procedure, shortened: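 Growth of compound-exposed yeast (cln2 rad14 genotype) measured and expressed as inhibition relative to vehicle.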

[16] = NCI Yeast Anticancer Drug Screen. Data for the bub3 strain (AID 167); details: S. cerevisiae bub3 mutant strain, stronger effect = higher value
Procedure, shortened: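 Growth of a checkpoint-deficient yeast mutant is measured after compound exposure. Values represent inhibition relative to vehicle.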

[17] = at 5.0 µM (retest, dose inferred, filed as 0.5)
[18] = at 50.0 µM (retest, dose inferred, filed as 5.0)

Measured: growth inhibition

CCN(CC)CCN1C(=O)c2cccc3cc(OC)cc(c23)C1=O
inactive: [1]; at 1.2 µM -23% | [1]; at 3.7 µM -3% | [1]; at 11.0 µM -38% | [1]; at 33.0 µM -35% | [1]; at 100.0 µM 13% | [2]; at 1.2 µM -24% | [2]; at 3.7 µM -5% | [2]; at 11.0 µM -7% | [2]; at 33.0 µM -15% | [2]; at 100.0 µM 9% | [3]; at 1.2 µM -4% | [3]; at 3.7 µM 40% | [3]; at 11.0 µM 42% | [3]; at 33.0 µM 36% | [3]; at 100.0 µM 42% | [4]; [17] 12% | [4]; [18] 36% | [4]; at 50.0 µM -14.2% | [5]; at 1.2 µM 7% | [5]; at 3.7 µM -2% | [5]; at 11.0 µM -13% | [5]; at 33.0 µM -12% | [5]; at 100.0 µM 12%

O=[N+]([O-])c1ccc([N+]2=NC(c3ccccc3)=NN(c3ccccc3)C2)cc1
inactive: [6]; at 1.2 µM 8% | [6]; at 3.7 µM 11% | [6]; at 11.0 µM 10% | [6]; at 33.0 µM 14% | [6]; at 100.0 µM 56% | [7]; at 1.2 µM 3% | [7]; at 3.7 µM 5% | [7]; at 11.0 µM 4% | [7]; at 33.0 µM 3% | [7]; at 100.0 µM 51% | [8]; at 1.2 µM 6% | [8]; at 3.7 µM 12% | [8]; at 11.0 µM 21% | [8]; at 33.0 µM 22% | [8]; at 100.0 µM 20% | [9]; at 1.2 µM 6% | [9]; at 3.7 µM 5% | [9]; at 11.0 µM 7% | [9]; at 33.0 µM 21% | [10]; at 1.2 µM 5% | [10]; at 3.7 µM -6% | [10]; [17] 1% | [10]; at 11.0 µM -9% | [10]; at 33.0 µM 15% | [10]; [18] 30% | [10]; at 50.0 µM 67.3% | [10]; at 100.0 µM 63% | [11]; at 1.2 µM -2% | [11]; at 3.7 µM -2% | [11]; [17] -9% | [11]; at 11.0 µM 0% | [11]; at 33.0 µM 9% | [11]; [18] 6% | [11]; at 50.0 µM 18.4% | [11]; at 100.0 µM 42% | [12]; at 1.2 µM 4% | [12]; at 3.7 µM 8% | [12]; at 11.0 µM 20% | [12]; at 33.0 µM 44% | [13]; [17] -1% | [13]; [18] 17% | [14]; at 1.2 µM -5% | [14]; at 3.7 µM -3% | [14]; at 11.0 µM -2% | [14]; at 33.0 µM 2% | [14]; at 100.0 µM 40% | [15]; [17] 9% | [15]; [18] 20% | [15]; at 50.0 µM 21.4% | [16]; at 1.2 µM -2% | [16]; at 3.7 µM 0% | [16]; [17] 10% | [16]; at 11.0 µM 12% | [16]; at 33.0 µM 30% | [1]; at 1.2 µM 0% | [1]; at 3.7 µM 2% | [1]; at 11.0 µM 1% | [1]; at 33.0 µM 11% | [2]; at 1.2 µM 1% | [2]; at 3.7 µM 4% | [2]; at 11.0 µM 6% | [2]; at 33.0 µM 19% | [3]; at 1.2 µM 0% | [3]; at 3.7 µM 1% | [3]; at 11.0 µM 2% | [3]; at 33.0 µM 28% | [4]; [17] -2% | [4]; [18] 48% | [5]; at 1.2 µM 3% | [5]; at 3.7 µM 4% | [5]; at 11.0 µM 2% | [5]; at 33.0 µM 11%
active: [9]; at 100.0 µM 95% | [12]; at 100.0 µM 93% | [13]; at 50.0 µM 74.5% | [16]; [18] 91% | [16]; at 50.0 µM 78% | [16]; at 100.0 µM 87% | [1]; at 100.0 µM 95% | [2]; at 100.0 µM 93% | [3]; at 100.0 µM 91% | [4]; at 50.0 µM 80.5% | [5]; at 100.0 µM 70%

O=C(c1cc(Br)ccc1O)c1cc(Br)ccc1O
active: [6]; at 3.7 µM 80% | [6]; at 11.0 µM 99% | [6]; at 33.0 µM 99% | [6]; at 100.0 µM 99% | [7]; at 3.7 µM 78% | [7]; at 11.0 µM 99% | [7]; at 33.0 µM 100% | [7]; at 100.0 µM 100% | [8]; at 11.0 µM 90% | [8]; at 33.0 µM 99% | [8]; at 100.0 µM 99% | [9]; at 3.7 µM 95% | [9]; at 11.0 µM 99% | [9]; at 33.0 µM 100% | [9]; at 100.0 µM 100% | [10]; at 11.0 µM 99% | [10]; at 33.0 µM 99% | [10]; [18] 99% | [10]; at 50.0 µM 99.3% | [10]; at 100.0 µM 99% | [11]; at 3.7 µM 97% | [11]; at 11.0 µM 99% | [11]; at 33.0 µM 100% | [11]; [18] 100% | [11]; at 50.0 µM 99.5% | [11]; at 100.0 µM 100% | [12]; at 11.0 µM 99% | [12]; at 33.0 µM 100% | [12]; at 100.0 µM 98% | [13]; [18] 97% | [13]; at 50.0 µM 99.4% | [14]; at 3.7 µM 96% | [14]; at 11.0 µM 100% | [14]; at 33.0 µM 99% | [14]; at 100.0 µM 99% | [15]; [18] 98% | [15]; at 50.0 µM 98.7% | [16]; at 3.7 µM 90% | [16]; at 11.0 µM 99% | [16]; at 33.0 µM 99% | [16]; [18] 99% | [16]; at 50.0 µM 99.2% | [16]; at 100.0 µM 99% | [1]; at 3.7 µM 87% | [1]; at 11.0 µM 99% | [1]; at 33.0 µM 100% | [1]; at 100.0 µM 100% | [2]; at 3.7 µM 93% | [2]; at 11.0 µM 99% | [2]; at 33.0 µM 100% | [2]; at 100.0 µM 100% | [3]; at 3.7 µM 90% | [3]; at 11.0 µM 99% | [3]; at 33.0 µM 100% | [3]; at 100.0 µM 100% | [4]; [18] 99% | [4]; at 50.0 µM 99.4% | [5]; at 3.7 µM 89% | [5]; at 11.0 µM 99% | [5]; at 33.0 µM 99% | [5]; at 100.0 µM 99%
inactive: [6]; at 1.2 µM 13% | [7]; at 1.2 µM 9% | [8]; at 1.2 µM 16% | [8]; at 3.7 µM 47% | [9]; at 1.2 µM 38% | [10]; at 1.2 µM 13% | [10]; at 3.7 µM 67% | [10]; [17] 2% | [11]; at 1.2 µM 29% | [11]; [17] 20% | [12]; at 1.2 µM 8% | [12]; at 3.7 µM 40% | [13]; [17] 22% | [14]; at 1.2 µM 34% | [15]; [17] -3% | [16]; at 1.2 µM 17% | [16]; [17] 5% | [1]; at 1.2 µM 12% | [2]; at 1.2 µM 23% | [3]; at 1.2 µM 32% | [4]; [17] 45% | [5]; at 1.2 µM 32%
